Reference: PubChem BioAssay (EPA / NIEHS)
Values joined by “and” are separate entries in the source; they are usually repeats but may differ in a detail not shown here. Equal entries are not always repeated. Inconclusive results are not listed. The source holds several records for some structures; these can differ, active in one and inactive in another. Active and inactive are the calls of the source. Rule for the calls: active = hit-call score of the fitted dose curve at least 0.9, where 1 is the maximum; inconclusive = response in the unintended direction; inactive = score below 0.9.

biological target: human Dopamine Receptor D2 (DRD2), DRD2 (gene 1813) (UniProt P14416); experiment: NVS_GPCR_hDRD2s: NovaScreen (NVS) G Protein-Coupled Receptor Assay for human Dopamine Receptor D2 (DRD2) (AID 2283266)
In short: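 Test compound (25 uM, duplicate in the primary screen; concentration series at follow-up) competed with radioligand for human DRD2 in CHO-derived membrane protein. Filter-based scintillation counting was done 1.5 hours after dosing, with loss of signal analysed against DMSO.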

Sequence of human Dopamine Receptor D2 (DRD2), DRD2 (gene 1813) (P14416 whole entry, looked up): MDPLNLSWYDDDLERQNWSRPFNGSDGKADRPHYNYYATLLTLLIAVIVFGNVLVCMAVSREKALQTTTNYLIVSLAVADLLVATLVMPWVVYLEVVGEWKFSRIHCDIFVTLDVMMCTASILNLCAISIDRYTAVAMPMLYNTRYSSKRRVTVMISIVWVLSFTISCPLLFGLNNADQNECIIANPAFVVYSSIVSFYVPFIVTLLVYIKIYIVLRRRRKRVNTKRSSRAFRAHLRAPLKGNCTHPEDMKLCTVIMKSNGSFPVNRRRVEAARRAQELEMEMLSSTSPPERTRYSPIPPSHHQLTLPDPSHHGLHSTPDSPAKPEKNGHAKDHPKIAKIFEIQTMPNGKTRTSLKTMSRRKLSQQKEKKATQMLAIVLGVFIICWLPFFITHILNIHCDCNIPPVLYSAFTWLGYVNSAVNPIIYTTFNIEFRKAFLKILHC

| Compound | AC50 | outcome |
| --- | --- | --- |
| Oc1ccc(Cl)cc1Cc1ccccc1 | 33.5 µM (active) [middle of 6 runs] |  |
| Oc1cc(Cl)ccc1Oc1ccc(Cl)cc1Cl |  | inactive |
| O=S(=O)(O)C(F)(F)C(F)(F)C(F)(F)C(F)(F)C(F)(F)C(F)(F)C(F)(F)C(F)(F)F | 7.24 µM (active) |  |
| O=C(O)C(F)(F)C(F)(F)C(F)(F)C(F)(F)C(F)(F)C(F)(F)C(F)(F)F |  | inactive |

biological target: D(1A) dopamine receptor (Homo sapiens) (UniProt P21728); experiment: NVS_GPCR_hDRD1: NovaScreen (NVS) G Protein-Coupled Receptor Assay for human Dopamine Receptor D1 (DRD1) (AID 2283269)
In short: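 Radioligand displacement binding on membranes/protein extracted from HEK293 expressing human D1, cell-free; read 1 h after dosing by filter-based scintillation counting. Primary screen in duplicate at 25 uM, actives followed up in concentration series; signal loss versus DMSO baseline.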

Sequence of D(1A) dopamine receptor (Homo sapiens) (P21728 whole entry, looked up): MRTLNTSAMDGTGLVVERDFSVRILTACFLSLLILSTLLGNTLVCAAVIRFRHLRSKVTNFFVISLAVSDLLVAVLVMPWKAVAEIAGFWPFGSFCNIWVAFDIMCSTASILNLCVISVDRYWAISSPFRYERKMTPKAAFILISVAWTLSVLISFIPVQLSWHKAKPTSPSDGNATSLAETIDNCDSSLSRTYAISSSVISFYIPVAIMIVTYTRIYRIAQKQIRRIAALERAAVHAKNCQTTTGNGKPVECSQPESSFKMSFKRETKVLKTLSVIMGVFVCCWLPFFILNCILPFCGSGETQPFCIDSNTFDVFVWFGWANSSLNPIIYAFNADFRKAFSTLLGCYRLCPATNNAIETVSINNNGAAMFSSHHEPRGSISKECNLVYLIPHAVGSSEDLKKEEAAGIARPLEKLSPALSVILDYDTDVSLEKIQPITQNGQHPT

| Compound | AC50 | outcome |
| --- | --- | --- |
| Oc1ccc(Cl)cc1Cc1ccccc1 | 33 µM (active) [middle of 6 runs] |  |
| O=C1c2ccccc2C(=O)N1SC(Cl)(Cl)Cl | 13.3 µM (active) |  |
| Oc1cc(Cl)ccc1Oc1ccc(Cl)cc1Cl | 25 µM (active) | inactive |
| N#Cc1c(Cl)c(Cl)c(Cl)c(C#N)c1Cl | 15.5 µM (active) |  |

biological target: Muscarinic acetylcholine receptor M1 (Homo sapiens) (UniProt P11229); experiment: NVS_GPCR_hM1: NovaScreen (NVS) G Protein-Coupled Receptor Assay for human Muscarinic, M1 Receptor (AID 2283270)
In short: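 Actives from a duplicate 25 uM single-point screen were retested in concentration series. Binding measured as displacement of a radioligand from CHO-derived receptor preparation, 1 h incubation, filtration and scintillation counting, analysed as signal loss against DMSO.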

Sequence of Muscarinic acetylcholine receptor M1 (Homo sapiens) (P11229 whole entry, looked up): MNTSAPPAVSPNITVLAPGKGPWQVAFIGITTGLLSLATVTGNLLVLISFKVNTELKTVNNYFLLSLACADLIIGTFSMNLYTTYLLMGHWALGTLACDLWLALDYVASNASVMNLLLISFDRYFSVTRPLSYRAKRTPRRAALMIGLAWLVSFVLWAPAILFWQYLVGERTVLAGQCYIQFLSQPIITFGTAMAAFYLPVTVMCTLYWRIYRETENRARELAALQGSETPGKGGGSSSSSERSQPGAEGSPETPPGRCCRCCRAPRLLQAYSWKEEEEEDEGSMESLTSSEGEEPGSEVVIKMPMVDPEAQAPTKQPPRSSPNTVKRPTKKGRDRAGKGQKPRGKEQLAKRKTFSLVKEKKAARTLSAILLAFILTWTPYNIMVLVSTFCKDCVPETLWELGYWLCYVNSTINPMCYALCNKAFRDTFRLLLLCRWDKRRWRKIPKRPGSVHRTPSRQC

| Compound | outcome | AC50 |
| --- | --- | --- |
| O=C(O)CCCOc1ccc(Cl)cc1Cl | inactive |  |
| CCc1ccc(C(=O)NN(C(=O)c2cc(C)cc(C)c2)C(C)(C)C)cc1 | inactive |  |
| CC(C)N(C(=O)COc1nnc(C(F)(F)F)s1)c1ccc(F)cc1 | inactive |  |
| [2H]C1([2H])[n+]2ccccc2-c2cccc[n+]2C1([2H])[2H] |  | 12.9 µM (active) |

biological target: human Leukotriene B4 Receptor 1 (LTB4-BLT1), LTB4R (gene 1241) (UniProt Q15722); experiment: NVS_GPCR_hLTB4_BLT1: NovaScreen (NVS) G Protein-Coupled Receptor Assay for human Leukotriene B4 Receptor 1 (LTB4-BLT1) (AID 2283271)
Protocol: NVS_GPCR_hLTB4_BLT1 is a biochemical, single-readout assay that uses extracted gene-proteins from Human neutrophils in a cell-free assay. Measurements were taken 1 hour after chemical dosing in a 48-well plate.NVS_GPCR_hLTB4_BLT1 is one of one assay component(s) measured or calculated from the NVS_GPCR_hLTB4_BLT1 assay. It is designed to make measurements of radioligand binding, a form of binding reporter, as detected with scintillation counting signals by Filter-based radiodetection technology.Data from the assay component NVS_GPCR_hLTB4_BLT1 was analyzed into 1 assay endpoint. This assay endpoint, NVS_GPCR_hLTB4_BLT1, was analyzed in the positive analysis fitting direction relative to DMSO as the negative control and baseline of activity. Using a type of binding reporter, loss-of-signal activity can be used to understand changes in the binding as they relate to the gene LTB4R. Furthermore, this assay endpoint can be referred to as a primary readout, because the performed assay has only produced 1 assay endpoint. To generalize the intended target to other relatable targets, this assay endpoint is annotated to the gpcr intended target family, where the subfamily is rhodopsin-like receptor.
Binding assays used specific radioligands (tritiated, iodinated) with non-radioactive competitive displacement ligands in agonist or antagonist protocols (as indicated) and various reference compounds and inhibitors to titrate specific binding to receptors and transporters. Most enzyme assays (CYPs, kinases, phosphatases, proteases, HDACs) used recombinant protein and specific substrates (fluorescence mostly, some colorimetric and radioactive) and inhibitors, followed by a biochemical separation of substrate and product. All assays for the biochemical HTS were initially run in duplicate at a single concentration (10 uM for CYP450 assays and 25 uM for all others). Assay-chemical combinations meeting a pre-defined threshold (e.g., 30% inhibition and other criteria defined below) were then run in singleton concentration-response format with maximum concentration of 20 uM for CYPs and 50 uM for all others. Each assay was run with positive and negative controls, and concurrent controls on every plate. The follow-up (secondary) screen tested active chemical-pairs in concentration series, as well as a few additional assays not tested in the primary screen, some selected negative inactives, and several cases re-run in the concentration series for confirmatory purposes.

Sequence of human Leukotriene B4 Receptor 1 (LTB4-BLT1), LTB4R (gene 1241) (Q15722 whole entry, looked up): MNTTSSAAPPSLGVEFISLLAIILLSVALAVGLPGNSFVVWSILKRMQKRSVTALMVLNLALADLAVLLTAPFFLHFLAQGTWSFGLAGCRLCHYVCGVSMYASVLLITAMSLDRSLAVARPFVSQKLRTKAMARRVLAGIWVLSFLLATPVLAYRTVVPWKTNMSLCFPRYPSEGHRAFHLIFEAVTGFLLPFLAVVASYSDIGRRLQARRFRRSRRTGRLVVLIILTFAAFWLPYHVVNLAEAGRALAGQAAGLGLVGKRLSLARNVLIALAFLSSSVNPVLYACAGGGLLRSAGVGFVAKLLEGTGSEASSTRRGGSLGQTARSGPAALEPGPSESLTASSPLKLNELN

| Compound | outcome | AC50 |
| --- | --- | --- |
| COP(=S)(OC)Oc1ccc([N+](=O)[O-])cc1 | inactive |  |
| CCCN(CCOc1c(Cl)cc(Cl)cc1Cl)C(=O)n1ccnc1 | inactive |  |
| CCc1ccc(C(=O)NN(C(=O)c2cc(C)cc(C)c2)C(C)(C)C)cc1 | inactive |  |
| O=S(=O)(O)C(F)(F)C(F)(F)C(F)(F)C(F)(F)C(F)(F)C(F)(F)C(F)(F)C(F)(F)F |  | 30.1 µM (active) [middle of 4 runs] |
| O=C(O)C(F)(F)C(F)(F)C(F)(F)C(F)(F)C(F)(F)C(F)(F)C(F)(F)F |  | 35.2 µM (active) |

biological target: Muscarinic acetylcholine receptor M3 (Homo sapiens) (UniProt P20309); experiment: NVS_GPCR_hM3: NovaScreen (NVS) G Protein-Coupled Receptor Assay for human Muscarinic, M3 Receptor (AID 2283272)
In short: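 Radioligand displacement binding on human M3 receptor in CHO-derived membranes, 1 h incubation, filter-based scintillation counting. Primary screen in duplicate at 25 uM; actives followed up in concentration series; loss of signal versus DMSO.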

Sequence of Muscarinic acetylcholine receptor M3 (Homo sapiens) (P20309 whole entry, looked up): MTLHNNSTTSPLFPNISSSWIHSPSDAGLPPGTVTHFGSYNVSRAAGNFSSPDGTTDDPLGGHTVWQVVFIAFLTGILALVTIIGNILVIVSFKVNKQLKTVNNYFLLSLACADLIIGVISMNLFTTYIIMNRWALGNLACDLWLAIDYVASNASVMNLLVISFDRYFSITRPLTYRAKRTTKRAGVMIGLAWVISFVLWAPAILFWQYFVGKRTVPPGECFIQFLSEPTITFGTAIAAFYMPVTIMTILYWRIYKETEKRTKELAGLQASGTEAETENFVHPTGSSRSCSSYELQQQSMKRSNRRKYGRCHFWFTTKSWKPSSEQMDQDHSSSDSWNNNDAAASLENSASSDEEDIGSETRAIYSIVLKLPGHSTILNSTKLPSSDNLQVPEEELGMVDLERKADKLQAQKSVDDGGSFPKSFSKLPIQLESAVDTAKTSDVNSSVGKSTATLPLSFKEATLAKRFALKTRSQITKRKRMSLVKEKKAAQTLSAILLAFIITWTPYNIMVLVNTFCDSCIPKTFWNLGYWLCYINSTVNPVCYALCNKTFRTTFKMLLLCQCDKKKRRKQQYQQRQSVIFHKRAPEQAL

| Compound | AC50 | outcome |
| --- | --- | --- |
| Oc1ccc(Cl)cc1Cc1ccccc1 | 39.4 µM (active) | inactive |
| CCc1ccc(C(=O)NN(C(=O)c2cc(C)cc(C)c2)C(C)(C)C)cc1 | 0.194 µM (active) |  |
| [2H]C1([2H])[n+]2ccccc2-c2cccc[n+]2C1([2H])[2H] | 4.96 µM (active) |  |

biological target: Muscarinic acetylcholine receptor M2 (Homo sapiens) (UniProt P08172); experiment: NVS_GPCR_hM2: NovaScreen (NVS) G Protein-Coupled Receptor Assay for human Muscarinic, M2 Receptor (AID 2283273)
In short: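 Radioligand competition binding, cell-free, receptor from CHO; 1 h incubation; scintillation detection. Primary testing at 25 uM in duplicate.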

Sequence of Muscarinic acetylcholine receptor M2 (Homo sapiens) (P08172 whole entry, looked up): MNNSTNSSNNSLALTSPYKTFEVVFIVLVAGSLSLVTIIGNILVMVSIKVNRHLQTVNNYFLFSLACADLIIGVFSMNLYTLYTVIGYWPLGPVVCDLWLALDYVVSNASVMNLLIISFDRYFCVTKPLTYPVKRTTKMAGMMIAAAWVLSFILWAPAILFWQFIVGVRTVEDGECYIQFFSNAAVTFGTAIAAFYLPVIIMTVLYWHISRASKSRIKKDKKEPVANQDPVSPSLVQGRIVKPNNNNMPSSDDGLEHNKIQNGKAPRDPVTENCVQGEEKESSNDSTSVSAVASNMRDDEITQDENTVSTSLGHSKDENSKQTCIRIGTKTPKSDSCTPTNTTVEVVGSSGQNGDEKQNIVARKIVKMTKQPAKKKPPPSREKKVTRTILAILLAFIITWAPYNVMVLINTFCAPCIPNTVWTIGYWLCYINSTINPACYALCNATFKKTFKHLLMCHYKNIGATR

| Compound | outcome | AC50 |
| --- | --- | --- |
| COP(=S)(OC)Oc1ccc([N+](=O)[O-])cc1 | inactive |  |
| Oc1ccc(Cl)cc1Cc1ccccc1 | inactive |  |
| CCc1ccc(C(=O)NN(C(=O)c2cc(C)cc(C)c2)C(C)(C)C)cc1 |  | 0.152 µM (active) |

biological target: human Muscarinic, M4 Receptor, CHRM4 (gene 1132) (UniProt P08173); experiment: NVS_GPCR_hM4: NovaScreen (NVS) G Protein-Coupled Receptor Assay for human Muscarinic, M4 Receptor (AID 2283274)
In short: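 Filter-based scintillation counting of radioligand bound to CHO-expressed human M4 preparations after 1 h; loss of signal fitted versus DMSO. Initial duplicate testing at 25 uM, concentration-response follow-up for actives.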

Sequence of human Muscarinic, M4 Receptor, CHRM4 (gene 1132) (P08173 whole entry, looked up): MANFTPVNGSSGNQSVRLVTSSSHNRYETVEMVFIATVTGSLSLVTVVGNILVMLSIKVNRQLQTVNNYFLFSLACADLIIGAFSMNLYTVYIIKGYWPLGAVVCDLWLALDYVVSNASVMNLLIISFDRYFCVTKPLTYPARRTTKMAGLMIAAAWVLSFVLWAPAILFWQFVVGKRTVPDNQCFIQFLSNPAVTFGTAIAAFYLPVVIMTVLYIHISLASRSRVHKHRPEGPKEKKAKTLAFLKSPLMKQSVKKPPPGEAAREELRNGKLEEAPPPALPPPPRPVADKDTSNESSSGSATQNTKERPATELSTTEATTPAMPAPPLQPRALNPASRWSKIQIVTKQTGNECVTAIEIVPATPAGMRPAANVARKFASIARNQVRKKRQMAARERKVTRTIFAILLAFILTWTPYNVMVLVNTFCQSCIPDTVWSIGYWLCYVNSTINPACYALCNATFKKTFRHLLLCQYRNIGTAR

| Compound | AC50 | outcome |
| --- | --- | --- |
| COP(=S)(OC)Oc1ccc([N+](=O)[O-])cc1 | 12.1 µM (active) |  |
| O=S1OCC2C(CO1)C1(Cl)C(Cl)=C(Cl)C2(Cl)C1(Cl)Cl (stereo unspecified) |  | inactive |
| Oc1ccc(Cl)cc1Cc1ccccc1 | 31.8 µM (active) and 25.2 µM (active) | inactive |
| CCOCN(C(=O)CCl)c1c(C)cccc1CC |  | inactive |
| Oc1cc(Cl)ccc1Oc1ccc(Cl)cc1Cl |  | inactive |
| CCc1ccc(C(=O)NN(C(=O)c2cc(C)cc(C)c2)C(C)(C)C)cc1 |  | inactive |

biological target: Neuropeptide Y receptor type 2 (Homo sapiens) (UniProt P49146); experiment: NVS_GPCR_hNPY2: NovaScreen (NVS) G Protein-Coupled Receptor Assay for human Neuropeptide Receptor Y2 (NPY2) (AID 2283277)
In short: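 Chemicals were first tested in duplicate at 25 uM, then actives in singleton concentration series to 50 uM. Tracer binding to SK-N-MC-derived protein measured cell-free after 1 h via filter scintillation; signal loss relative to DMSO.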

Sequence of Neuropeptide Y receptor type 2 (Homo sapiens) (P49146 whole entry, looked up): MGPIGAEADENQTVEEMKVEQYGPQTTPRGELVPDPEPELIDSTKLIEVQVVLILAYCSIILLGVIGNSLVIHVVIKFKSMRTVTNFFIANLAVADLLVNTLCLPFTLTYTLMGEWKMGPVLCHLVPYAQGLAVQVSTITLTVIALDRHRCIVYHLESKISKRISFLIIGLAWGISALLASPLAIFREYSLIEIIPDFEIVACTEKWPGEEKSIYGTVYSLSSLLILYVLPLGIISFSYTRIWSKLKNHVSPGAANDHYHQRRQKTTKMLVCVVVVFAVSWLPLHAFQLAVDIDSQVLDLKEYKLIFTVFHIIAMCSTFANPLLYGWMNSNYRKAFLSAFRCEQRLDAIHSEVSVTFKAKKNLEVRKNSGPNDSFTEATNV

| Compound | AC50 | outcome |
| --- | --- | --- |
| COP(=S)(OC)Oc1ccc([N+](=O)[O-])cc1 | 0.043 µM (active) |  |
| CCOC1Oc2ccc(OS(C)(=O)=O)cc2C1(C)C (stereo unspecified) |  | inactive |
| O=S(=O)(O)C(F)(F)C(F)(F)C(F)(F)C(F)(F)C(F)(F)C(F)(F)C(F)(F)C(F)(F)F |  | inactive |
| O=C(O)C(F)(F)C(F)(F)C(F)(F)C(F)(F)C(F)(F)C(F)(F)C(F)(F)F |  | inactive |
